Compound activity deposited in PubChem by National Center for Advancing Translational Sciences (NCATS).
Cycloheximide cs – counter-screen hit for Shiga toxin inhibitors, cycloheximide; max response, %; 12% of 300,000 active; cell reporter, cycloheximide protein synthesis inhibition counterscreen; AID 2314; in the data active = max response mostly above about 13%, no sharp cut-off; inactive = mostly below about 14%; note: read at 38.3 µM for the half of the compounds with a filed dose; 0% is about no effect
NS1 inh – influenza NS1 inhibition | 0.4% of 270,000 active | Potency, µM (highest dose often 46.1 µM), without a hit: at the top dose activity, positive = more growth; note: potency is the fitted concentration of half-maximal effect; actives are rising curves; nearly all actives have a fitted effect of over 50% in size
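A cell-based growth assay was used: compounds that relieve NS1-induced slow growth of budding yeast raise OD600. Assay medium was yeast nitrogen base with ammonium sulphate and -URA supplement, pH 6.0, with 2% galactose.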
Shiga inhibitor – Shiga toxin inhibition; Vero cells, Shiga toxin protein synthesis inhibition reporter; inhibition, % at 38.7 µM; 9.2% of 290,000 active; AID 2315; in the data active = inhibition mostly above about 28%, no sharp cut-off; inactive = mostly below about 43%; note: 0% is about no effect
TbPYK inhibitor – inhibitors of Trypanosoma brucei pyruvate kinase | TbPYK enzyme, Kinase-Glo Plus ATP luminescence, 45 min | Potency, µM (doses to about 76.8 µM), for the others: top-dose activity, negative = inhibition, hits mostly inhibitors | AID 624173 | 0.12% of 410,000 active | Q57TT1; active = well fitted curve in the direction sought with a large enough effect; inconclusive = small, poorly fitted or top-dose-only effect, or another doubt; inactive = no such curve, though single readings can be large; an effect the other way counts as inactive or inconclusive; note: potency is the fitted concentration of half-maximal effect; % is set by controls: 0 for no effect and ±100 for the full control effect; nearly all actives have a fitted effect of over 50% in size
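Screened from lowest to highest concentration, compounds were pinned into TbPYK/substrate mixtures, and ADP (130 uM final) was added. Plates sat at room temperature for 45 min prior to Kinase-Glo Plus detection by luminescence.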
SARS PLP yeast – SARS-CoV PLP inhibition in yeast. S. cerevisiae expressing SARS-CoV PLpro, growth rescue. Potency, µM (top dose mostly 32.9 µM), for the others: at the top dose activity, positive = growth rescue, hits mostly activators. 0.19% of 330,000 active; note: potency is the fitted concentration of half-maximal effect; 0% is about no effect; nearly all actives have a fitted effect of over 55% in size
LmPK inh – blocks Leishmania mexicana pyruvate kinase activity; purified LmPK, Kinase-Glo ATP luminescence, 1 h; Potency, µM (doses to about 57.5 µM), without a hit: at the top dose activity change, negative = inhibition, usual class: inhibitors; 0.37% of 290,000 active; AID 1721; active = well fitted curve in the direction sought with a large enough effect; inconclusive = small, poorly fitted or top-dose-only effect, or another doubt; inactive = no such curve, though single readings can be large; an effect the other way counts as inactive or inconclusive; note: potency is the fitted concentration of half-maximal effect; % is set by controls: 0 for no effect and ±100 for the full control effect
Target sequence (Q27686 whole entry, looked up): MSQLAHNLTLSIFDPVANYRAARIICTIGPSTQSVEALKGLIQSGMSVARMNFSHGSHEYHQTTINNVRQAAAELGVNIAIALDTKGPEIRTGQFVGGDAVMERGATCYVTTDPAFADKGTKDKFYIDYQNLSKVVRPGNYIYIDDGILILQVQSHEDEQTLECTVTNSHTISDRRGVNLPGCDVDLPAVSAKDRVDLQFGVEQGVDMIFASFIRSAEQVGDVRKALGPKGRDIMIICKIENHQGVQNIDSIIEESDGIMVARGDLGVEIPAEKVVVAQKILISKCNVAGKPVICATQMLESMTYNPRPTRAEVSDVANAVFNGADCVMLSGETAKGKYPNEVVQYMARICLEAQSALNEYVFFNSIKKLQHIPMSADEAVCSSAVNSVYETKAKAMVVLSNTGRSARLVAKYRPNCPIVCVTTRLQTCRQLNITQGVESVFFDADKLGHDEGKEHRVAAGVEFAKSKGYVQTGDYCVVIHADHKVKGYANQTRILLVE
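Kinase-Glo luminescence read after 1 h RT reaction of 0.1 nM LmPK with 0.5 mM PEP and 0.1 mM ADP. Activity scaled between uninhibited and enzyme-free controls.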
* hit, by the source's call; ? = inconclusive; . = not tested or not shown; + = active, no number. This excerpt belongs to a sample that is enriched for hits. Unless noted, calls come from the whole dose curve.

SMILES	Cycloheximide cs	NS1 inh	Shiga inhibitor	TbPYK inhibitor	SARS PLP yeast	LmPK inh
Cc1cc(-c2ccccc2)nc2cc(C(=O)Nc3ccc(Cl)c(Cl)c3)nn12	.	.	.	-2%	.	.
Nc1ccc2nc(-c3ccccc3)cnc2c1	.	.	.	-9%	.	.
Cc1ccc(Nc2cc(C(=O)NCCCN3CCOCC3)c3ccccc3n2)cc1C	38*	-7%	40*	18%	2%	8%
CC(C)(C)n1cnc2cc(NC(=O)c3ccccc3)ccc21	34*	-22%	93*	-13%	-6%	-9%
COc1ccc(NC(=O)c2cc([N+](=O)[O-])ccc2O)cc1	-5	-71%	-21	?	-6%	13µM*
CCC[C@H]1C[C@H](C(=O)NC(C(C)Cl)C2O[C@@H](SC)C(OP(=O)(O)O)[C@@H](O)[C@@H]2O)N(C)C1 (stereo partly drawn)	-7	.	-5	4%	.	.
Nc1c2c(nc3ccccc13)CSCC2	.	.	.	-7%	.	.
CC(C)(C)c1ccc(NC(=O)COC(=O)CCN2C(=O)c3cccc([N+](=O)[O-])c3C2=O)cc1	18*	1%	7	3%	-4%	0%
Cn1c(Cl)nc2ccccc21	-2	8%	-3	1%	-4%	-3%
CC(C)=CCN1CCN(Cc2ccc(C)s2)CC1CCO (stereo not drawn)	-3	6%	-2	0%	0%	-2%
Cc1nc(-c2ccccc2)sc1CCNC(=O)C(=O)Nc1ccc2c(c1)OCCO2	.	.	.	6%	.	.
Cc1ccc(-c2nn(-c3ccccc3)cc2C(=O)NCCCN2CCOCC2)cc1	16*	4%	36	4%	2%	-7%
COc1ccc(NC(=O)c2cc(OCCCN(C)C)nn2Cc2ccccc2)cc1	8	.	0	.	.	.
COc1ccc(C(=O)NC(=S)N2CCN(c3ccccc3OC)CC2)cc1	5	-7%	-11	0%	-1%	1%
O=C1CCC(C(=O)N2CCc3c(Cl)cccc3C2)CN1CCCN1CCOCC1 (stereo not drawn)	11	4%	-16	-6%	-3%	-3%
CN(C)/C=C1\N=C(c2cccnc2Oc2ccc(Cl)cc2)OC1=O	-2	-2%	19	-12%	-1%	4%
CCN(CC(=O)Nc1ccccc1C(F)(F)F)C(=O)C1CC(=O)N(Cc2ccccc2)C1 (stereo not drawn)	.	.	.	-3%	10%	.
C=CCn1c(-c2cccc(OC)c2)nc2nc3ccccc3nc21	32*	-9%	18	.	?	1%
COc1ccc(NC(=O)Nc2ccccc2SC)cc1OC	20*	6%	48*	10%	0%	-4%
COC(=O)c1c(C)[nH]c(C(=O)C(C)OC(=O)C2CC2)c1C (stereo not drawn)	.	.	.	3%	-7%	.
COC(=O)N/N=C/c1ccc(-c2ccc(Cl)cc2Cl)o1	11*	-11%	26	2%	-3%	1%
COc1ccc(CCNc2nc3ccccc3c3nc(-c4cccc(C)c4)nn23)cc1OC	.	.	.	1%	.	.
Oc1ccccc1OCCOc1ccccc1OCCOc1ccccc1O	9.8*	-53%	41	-3%	-4%	8%
CCc1nc2ccc(C(=O)NCCC(C)C)cn2c1N(C)Cc1ccc(OC)cc1	.	.	.	-3%	.	.
N#CC1=C(N)Oc2cc(N)ccc2C1c1cccc(Br)c1 (stereo not drawn)	-1	12%	-9	-3%	-3%	-1%
SMILES	Cycloheximide cs	NS1 inh	Shiga inhibitor	TbPYK inhibitor	SARS PLP yeast	LmPK inh
Cc1ccc(C)c(N2CCN(CCCNC(=O)c3ccc4nc(N5CCC(C)CC5)sc4c3)CC2)c1	.	.	.	-3%	.	.
Cc1ccc(N2C(=O)CC(c3ccccc3F)C3=C2COC3=O)cc1Cl (stereo not drawn)	.	.	.	0%	.	.
Cc1ccc(-c2nnn(CC(=O)NC3CC4CCC3C4)n2)cc1 (stereo not drawn)	12*	-16%	12	-2%	-12%	-2%
C/C(=N\NC(=S)NCc1ccccc1)c1ccccc1	28*	-25%	+	-6%	-29%	3%
CCOC(=O)Cc1csc(NC(=O)/C=C/c2ccccc2Cl)n1	38*	-7%	71*	0%	-2%	1%
O=C(Nn1cnnc1)c1cc2c(s1)CCCCC2	2	-10%	42	-4%	3%	-13%
COc1cc(/C=C(\C#N)C(=O)Nc2ccccc2)ccc1OCCN1CCOCC1	27*	-16%	45*	-5%	1%	-1%
O=C(CSc1nc2ccccc2o1)N/N=C/c1ccco1	21*	-13%	50*	4%	-2%	-4%
O=C(Nc1cnccn1)Nc1ccc(Cl)cc1Cl	29*	.	76*	-5%	0%	1%
CN(C(=O)Cn1cnc2ccccc2c1=O)C1CCS(=O)(=O)C1 (stereo not drawn)	.	.	.	-6%	-1%	.
O=C(Nc1nc2ccc(SC(F)F)cc2s1)c1ccc(NS(=O)(=O)c2ccc(F)c(F)c2)cc1	41*	?	79*	-4%	3%	0%
Cn1cnc2cc(NCc3ccc(Cl)cc3)ccc21	45*	4%	60*	-3%	-2%	0%
Cn1c(=O)c2c(-c3ccccc3)n3c(c2n(C)c1=O)C(c1ccccc1[N+](=O)[O-])Nc1ccccc1-3 (stereo not drawn)	.	.	.	-5%	.	.
Cc1cccc2nc(COc3ccc(Cl)c4cccnc34)cn12	33*	-30%	102*	2%	-1%	-1%
CC(C)(C)NC(=O)CN(C(=O)CCC(=O)Nc1nccs1)c1ccc2c(c1)OCCO2	-2	-2%	1	-4%	-1%	-1%
CCOc1ccc2nc(-c3ccccc3)[nH]c2c1	35*	-136%	71*	-1%	-15%	?
Nc1cccc2cc(S(=O)(=O)O)ccc12	.	.	.	-28%	.	.
COc1cc(OC)c(/C=N/N2CCN(c3ccccc3OC)CC2)c(OC)c1	24*	-14%	65*	1%	-14%	-5%
CO/N=C/C(NC(=O)c1ccc(C(F)(F)F)cc1)C(=O)OC (stereo not drawn)	23*	.	48	-5%	-5%	-24%
Cc1cccc(C(=O)OC(C)CN2CCOCC2)c1 (stereo not drawn)	28*	.	69	-2%	-4%	12%
CCc1nnc(NC(=O)Cc2ccc(Br)cc2)s1	-2	3%	-13	-7%	1%	0%
CC(=O)c1cccc(NC(=O)c2sc(-n3nc(C)c(CCC(C)C)c3C)nc2C)c1	.	.	.	-1%	.	.
Cn1nc(C(F)(F)F)c(-c2ccc(Br)cc2)c1NC(=O)c1ccco1	-1	-3%	-10	0%	-10%	-2%
COCCNC(=O)c1[nH]c(C(F)(F)F)nc1-c1ccccc1	.	.	.	2%	.	.
O=c1[nH]c2cc3c(cc2cc1CN(Cc1cccnc1)C(=S)NCc1ccco1)OCCO3	1	-5%	13	-13%	2%	1%
CCN(C(=O)Cn1cnc2c1c(=O)n(C)c(=O)n2C)c1ccccc1C	.	.	.	2%	.	.
C(=N\Nc1nc2ccccc2[nH]1)/c1cccc2cccnc12	47*	-53%	79*	-3%	-4%	-4%
O=[N+]([O-])c1ccc([N+](=O)[O-])c(Nc2ccc(N3CCOCC3)cc2)c1	2	1%	1	0%	0%	-2%
